In all, about 5,500 compounds went through this assay and about 2,000 (36%) were called active. Inconclusive results (about 18%) are left out. Cut-off read from the data, not from the text of the source: active = normalized growth mostly below about 0.91 (no sharp cut-off); inconclusive = no clear call, values can overlap the other calls; inactive = mostly above about 0.92. Some of the results follow.
Experiment: chemical genetic growth profiling, strain panel (AID 1159580);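 note: tested at 20 µM; growth read once vehicle control cultures reached saturation at 30 °C; 1 = growth at the plate median or of vehicle wells; lower values mean less growth of the strain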
Conditions: growth OD

Measured: normalized growth

c1ccc(-c2csc(-c3cccnc3)n2)cc1
active: S. cerevisiae deletion strains, locus YAL013W, strain DEP1, stronger effect = lower value 0.872 | S. cerevisiae deletion strains, locus YBR229C, strain ROT2, stronger effect = lower value 0.886 | S. cerevisiae deletion strains, locus YCL061C, strain MRC1, stronger effect = lower value 0.853 | S. cerevisiae deletion strains, locus YEL061C, strain CIN8, stronger effect = lower value 0.793 | S. cerevisiae deletion strains, locus YGR078C, strain PAC10, stronger effect = lower value 0.9 | S. cerevisiae deletion strains, locus YHR030C, strain SLT2, stronger effect = lower value 0.132 | S. cerevisiae deletion strains, locus YJR075W, strain HOC1, stronger effect = lower value 0.855 | S. cerevisiae deletion strains, locus YKL190W, strain CNB1, stronger effect = lower value 0.853 | S. cerevisiae deletion strains, locus YLR039C, strain RIC1, stronger effect = lower value 0.557 | S. cerevisiae deletion strains, locus YLR058C, strain SHM2 (second series), stronger effect = lower value 0.908 | S. cerevisiae deletion strains, locus YLR085C, strain ARP6, stronger effect = lower value 0.275 | S. cerevisiae deletion strains, locus YLR262C, strain YPT6, stronger effect = lower value 0.432 | S. cerevisiae deletion strains, locus YML094W, strain GIM5, stronger effect = lower value 0.772 | S. cerevisiae deletion strains, locus YMR219W, strain ESC1, stronger effect = lower value 0.892 | S. cerevisiae deletion strains, locus YMR263W, strain SAP30, stronger effect = lower value 0.873 | S. cerevisiae deletion strains, locus YNL153C, strain GIM3, stronger effect = lower value 0.887 | S. cerevisiae deletion strains, locus YNL298W, strain CLA4 (second series), stronger effect = lower value 0.74 | S. cerevisiae deletion strains, locus YNL322C, strain KRE1, stronger effect = lower value 0.94 | S. cerevisiae deletion strains, locus YNR030W, strain Alg12, stronger effect = lower value 0.857 | S. cerevisiae deletion strains, locus YPL055C, strain LGE1, stronger effect = lower value 0.717 | S. cerevisiae deletion strains, locus YPL241C, strain CIN2, stronger effect = lower value 0.855 | S. cerevisiae deletion strains, locus YPR135W, strain CTF4, stronger effect = lower value 0.377
inactive: S. cerevisiae deletion strains, locus YDL101C, strain DUN1, stronger effect = lower value 0.912 | S. cerevisiae deletion strains, locus YDL134C, strain PPH21, stronger effect = lower value 0.954 | S. cerevisiae deletion strains, locus YDR150W, strain NUM1, stronger effect = lower value 0.946 | S. cerevisiae deletion strains, locus YHR087W, strain rtc3, stronger effect = lower value 0.938 | S. cerevisiae deletion strains, locus YJR043C, strain POL32, stronger effect = lower value 0.935 | S. cerevisiae strains, strain wild type, stronger effect = lower value 0.949

Reference: PubChem BioAssay AID1159580 (chemical genetic matrix, 2015)
